Results from PubChem BioAssay AID2685 (National Center for Advancing Translational Sciences (NCATS), 2010).
The whole screen tested about 320,000 compounds, of which about 2,100 (0.66%) were called active. About 53% were inconclusive and are not listed. Calls come from the whole dose curve; as a rule, active = well fitted inhibition curve with a large enough effect in the signal ratio, with a control signal flat (not every such curve was filed as active); inconclusive = small, poorly fitted or top-dose-only effect, or effect the other way, or a change in a side signal; inactive = flat fitted curve, though single readings scatter; the % refers to the signal ratio. The list comes from a sample in which actives are over-represented; it also holds similar structures and randomly drawn compounds.

Assay: qHTS Assay for Lipid Storage Modulators in Drosophila S3 Cells;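 for cell number change: cells counted by Cell Tracker Red CMTPX staining in the red channel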
Settings: BODIPY lipid droplet fluorescence, 18-24 h, cells fed with added oleic acid; cell number change: measured here: cell count max response; series mostly up to 46.1 µM
Summary of the method: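 Drosophila S3 cells got compounds at several concentrations plus oleic acid (400 uM solution). Laser-scanning cytometry with 488 nm excitation read lipid droplets at 500-530 nm and cells at 575-640 nm. Percent activity was relative to 20 uM Triacsin C.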
Potency is the fitted concentration of half-maximal effect.

SMILES | Potency | cell number change [%]
Cc1cc(C)c(C#N)c(SCCN2CCCCC2)n1 | inactive | -24.3
CC1(C)CC(=O)C=C(Nc2ccc(F)cc2)C1 | inactive | –
O=C(NCCS(=O)(=O)N1CCN(c2ccc(F)cc2)CC1)C1CC(=O)N(c2ccccc2)C1 (centres undefined) | inactive | 4.61
COc1cc(C(=O)NCc2nnc(SCC(=O)N3CCCCC3)o2)cc(OC)c1OC | 18.4 µM (active) | 4.42
O=C(NNC(=O)c1ccccc1O)c1ccc(NS(=O)(=O)c2ccc(F)c(F)c2)cc1 | inactive | 6.77
CCOc1cccc(CN2CCC(Oc3ccc(C(=O)NCc4ccccn4)cc3)CC2)c1 | inactive | –
CCOC(=O)c1c(NC(=O)C2CC2)sc2c1CC(C)(C)OC2 | inactive | 0.857
CC1(OC(=O)C2CCCC2)C(=O)C=C2C=C(c3ccsc3)N(CCCCO)C=C2C1=O (centres undefined) | inactive | -2.75
CC(=O)Nc1ccc(S(=O)(=O)Nc2c(NC3CCCCC3)c3ccccc3oc2=O)cc1 | inactive | -18
O=C(/C=C/c1cccnc1)c1ccc([N+](=O)[O-])cc1 | inactive | 10.1
CCC1Sc2ccc(S(=O)(=O)CCC(=O)NCc3ccc(C)o3)cc2NC1=O (centres undefined) | inactive | -1.81
CC(=O)c1ccc(CC2SC(N)=NC2=O)cc1 (centres undefined) | inactive | -4.99
COC(=O)Cc1c(C)nc2nc(NCc3cccc([N+](=O)[O-])c3)[nH]n2c1=O | inactive | 22.4
O=C(Nc1ccccc1C(=O)NCCCN1CCOCC1)c1ccc(Cl)cc1 | inactive | 1.08
COc1ccc(OC)c(S(=O)(=O)N2CCC(C(=O)N3CCOCC3)CC2)c1 | inactive | 23.2
O=C(COc1ccc(Cl)cc1Cl)N/N=C/C1CC=CCC1 (centres undefined) | 1.84 µM (active) | -11.9
CCc1ccc(N2C(=O)C3NN=C(C(=O)OCc4ccccc4)C3C2=O)cc1 (centres undefined) | inactive | 22.8
Cc1cc(NS(=O)(=O)c2ccc(NC(=O)COc3ccc(Br)cc3)cc2)nc(C)n1 | 18.4 µM (active) | –
O=C1Nc2ccc(Br)cc2C12NNc1ccccc1O2 (centres undefined) | 23.1 µM (active) | –
O=C(N[C@@H](CO)C(=O)NCc1ccccc1)c1ccc(C(F)(F)F)cc1 | inactive | 23.3
CC1(C)Cc2cccc(OCC(=O)NCc3ccc(F)cc3)c2O1 | inactive | 2.51
O=C(C1CCN(S(=O)(=O)c2ccccc2F)CC1)N1CCN(Cc2ccc3c(c2)OCO3)CC1 | inactive | -10.8
COc1cccc(NC(=O)CC2C(=O)NC3CCCCC3N2C(=O)c2ccc(F)cc2)c1 (centres undefined) | inactive | 36.9
Cn1ccs/c1=N\S(=O)(=O)c1ccc(F)cc1 | inactive | –
CC1CCN(C(=O)CCNS(=O)(=O)c2ccccc2)CC1 | inactive | 9.54
CC(C)(C)c1cc(C(=O)NNc2cc(C(F)(F)F)ccc2Cl)n(Cc2ccccc2)n1 | 25.9 µM (active) | -27.1
CC(NC(=O)CCC(=O)NC(C)C1COc2ccccc2O1)C1COc2ccccc2O1 (centres undefined) | inactive | -1.04
